The values below come from PubChem BioAssay AID624331 (National Center for Advancing Translational Sciences (NCATS), 2012).

Structures are written as SMILES. Records with an inconclusive call do not appear. Values without a mark were called inactive. The call rests on the fitted dose curve; in most records, active means well fitted activation curve with a large enough effect; inconclusive means small, poorly fitted or top-dose-only effect; inactive means no such curve, though single readings can be large or run the other way.

The nature of this assay: qHTS assay for re-activators of p53 using a Luc reporter: Hit Validation with no p53 Expressed. Further: 0% is about no effect. As to conditions: p53-null cells, luciferase reporter counter-screen; series mostly up to 46.1 µM; activity change, positive = activation: at the top concentration. The procedure, abridged:
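Without p53 expression, cells (1000/well, Opti-MEM + 10% FBS) were exposed 24 h at 37 deg C to compounds in a 1:5 series from 10 mM stock (top 46.1 µM in well). Luminescent signal read 10 min after Amplite addition; actives flag unspecific activation.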
As for `CC(C)CC(NC(=O)C1CCC(=O)N1)C(=O)NC(CC(C)C)C(=O)N1CCCC1C(N)=O` (centres undefined), the “activity change, positive = activation” value was 64.4%. For `Cc1csc(SCC(=O)Nc2ccc(C)c(F)c2)n1` the value was -5.54%; for `COc1cccc(C2(c3cccc(OC)c3)CC2C(=O)Nc2cccc3ccccc23)c1` (centres undefined), -32.5%; for `Cc1nnc2n(c1=O)N=C(c1ccc(Cl)cc1)CS2`, 32.4%. `O=c1[nH]c(N/N=C/c2ccc(O)cc2)nc2ccccc12`: the “activity change, positive = activation” value is -0.234%. For `COc1ccc(NC(=O)/C(Cl)=C(/Cl)S(=O)(=O)Cc2ccc(C)cc2)cn1` the value was -66.8%; for `CN(C(=O)NC(=O)C1=C(N2CCOCC2)/C(=C/c2ccccc2)CC1)S(C)(=O)=O`, 93.6%. Consider `C/C(=N\NC(=O)c1ccc(F)cc1)c1ccccn1`, for which the “activity change, positive = activation” value was 11.7%. Regarding `CCc1ccc2[nH]c(=O)c(CN(CCN3CCCC3)C(=O)NC3CCCCC3)cc2c1`, the “activity change, positive = activation” value was -34.5%. For `CC1Cc2ccccc2N1C(=O)COC(=O)C1(c2ccccc2F)CCCC1` (centres undefined) the value was -13.2%; for `O=C(COc1ccc(F)cc1Cl)NC1CCCCCC1`, 87.9%.

Turning to `CN(NC1CC(=O)N(c2ccccc2)C1=O)c1ccccc1` (centres undefined), the “activity change, positive = activation” value is 25.3%. As for `Cc1cc(C)cc(NC(=O)c2sc3nc(C)cc(C)c3c2N)c1`, the “activity change, positive = activation” value is 77.9%. The same measure for `CCCCNc1ncnc2c1cnn2-c1ccccc1`: -0.0123%; for `O=C(Nc1cccnc1Cl)c1cc(-c2ccccc2O)on1`: 49%. The same measure for `CC(C)(C)NC(=O)CSC(=Nc1ccccc1F)NC#N`: 36.7%.

Turning to `COc1ccc2oc(C(=O)Nc3nnc(C)s3)c(C)c2c1`, the “activity change, positive = activation” value was 82.1%. For `Cc1ccc(-c2nnc(Oc3cccc(C)c3)c3ccccc23)cc1` the value was 37.7%; for `Cc1cc(/C=N/Nc2ncnc(N)c2[N+](=O)[O-])c(C)n1-c1ccccc1`, -65.8%; for `CC(=O)Nc1ccc(SCC(=O)c2cc(C)n(-c3ccccc3)c2C)cc1`, 8.62%.

For `COc1ccc2cc(C3(C)NC(=O)N(CC(=O)Nc4c(C)n(C)n(-c5ccccc5)c4=O)C3=O)ccc2c1` (centres undefined), the “activity change, positive = activation” value was -34.1%. The same measure for `CCOC(=O)N1CCN(S(=O)(=O)c2ccc(C(=O)NNc3nc4c(C)cc(C)cc4s3)cc2)CC1`: -36.5%; for `O=C1NCCCc2c1oc1ccc(O)cc21`: 25.7%.

`COCCCN=C(c1ccco1)n1c(=S)nc(-c2ccco2)n(CCCOC)c1=S`: the “activity change, positive = activation” value was 6.18%. Regarding `CC(C)(C)c1ccc(NC(=O)COC(=O)c2ccc(NS(=O)(=O)c3ccc(F)c(F)c3)cc2)cc1`, the “activity change, positive = activation” value was -2.43%. For `C/C(=N\NS(=O)(=O)c1ccc(Cl)cc1)c1ccc(NC(=O)c2ccco2)cc1` the value was -9.33%; for `CCN(CC)c1ccc(CNc2ccc(Br)cn2)cc1`, 84.8%; for `O=C(CSc1nnnn1C1CCCCC1)NCCc1ccccc1`, -22.1%.

Consider `CCOC(=O)c1cc(-c2ccccc2)sc1NC(=O)CC`, for which the “activity change, positive = activation” value was -51.7%.

As for `Cc1cccc2nc(CSC(=N)N)c(Br)n12`, the “activity change, positive = activation” value is -13.8%. For the molecule `COc1cc(N=c2c([N+](=O)[O-])nn(-c3ccc4c(c3)OCCO4)n2O)cc(OC)c1`, the “activity change, positive = activation” value was 65.3%. The same measure for `COc1ccc2cc3c(N)nn(C(=O)c4ccc(Cl)c([N+](=O)[O-])c4)c3nc2c1`: -33.9%; for `Cc1ccc(-c2nnc(SCC(=O)Nc3ccccc3F)o2)cc1`: -77.1%. For `O=C(N/N=C/C1C(c2ccccc2)C1(Cl)Cl)c1cccc(Cl)c1` (centres undefined) the value was -39.2%; for `CCCCNC(=S)N(Cc1c(C)noc1C)c1ccccc1`, -13%. For `Nc1cccc(-c2nc3ccc(C(=O)c4ccccc4)cc3[nH]2)c1` the value was -22.3%; for `Cc1ccc(S(=O)(=O)CNC(=O)c2ccccc2)cc1`, -19.2%. As to `CCCN1C(=O)SC(CC(=O)Nc2ccccc2C)C1=O` (centres undefined), the “activity change, positive = activation” value was 29.6%. The same measure for `O=C1/C(=C/Nc2ccc3c(c2)OCO3)CCc2ccccc21`: -43.5%.
